Data on 101 molecules can be found in PubChem BioAssay AID1259343 (VanderVen Lab, College of Veterinary Medicine, Cornell …, 2017).

Out of some 6,200 compounds screened, about 2,900 (47%) were called active. Rule as the data show it: active = inhibition above about 50%; inactive = the rest. The set was probably picked from earlier hits. Some of the results follow.

A short description of the experiment: Mycobacterium tuberculosis growth inhibition, primary screen (AID 1259343). Conditions: inhibition: at 10 µM, active compounds read high; outcome: 10 uM.
Regarding `COc1cccc(Nc2nc(C(N)Cc3ccc(Cl)cc3)cs2)n1` (stereo unspecified), the inhibition is 80.4% (active).

Consider `Fc1c(F)c(F)c(N2CCNCC2)c(F)c1F`, for which the inhibition is -14.9% (inactive).

In the case of `O=C(COc1ccc(F)cc1)N1CCOC(COCc2c(Cl)cccc2Cl)C1` (stereo unspecified), the inhibition was 34% (inactive).

In the case of `Cc1ccc(C(=O)N2CCCN(C(=O)OC(C)(C)C)CC2)cc1S(C)(=O)=O`, the inhibition was 74.7% (active).

For the molecule `COc1cccc(C=NNc2nc(-c3ccccc3)c(C)s2)c1OC`, the inhibition was 91.8% (active).

As for `NS(=O)(=O)c1ccc2c(c1)CCN2Cc1cc(F)cc2c1OCOC2`, the inhibition is 3.61% (inactive).

On to `O=c1cnc2ccccc2n1CCOc1ccc(Br)cc1`, for which the inhibition is 22.6% (inactive).

On to `Cc1nn(CC(O)COc2ccc3c(c2)CCC3)c(C)c1C` (stereo unspecified), for which the inhibition is 74.7% (active).

For the molecule `CCC(Nc1ccccc1)c1nc(C2CCC2)no1` (stereo unspecified), the inhibition is 44.9% (inactive).

For the molecule `COC(=O)CCc1c(C)nc2c(c(-c3ccco3)nn2C2CCS(=O)(=O)C2)c1C` (stereo unspecified), the inhibition was 24.9% (inactive).

With `COC(=O)c1ccc(C(=O)NNc2nc3c(C)cccc3s2)cc1`, the inhibition is 99.7% (active).

With `CC(NC(=O)C1=NNC(=O)CC1)C1CC2CCC1C2` (stereo unspecified), the inhibition was 27.1% (inactive).

As to `CSc1ccc(NC(=O)CC2(C(=O)O)CCCC2)cc1`, the inhibition is 85.9% (active).

As for `c1ccc2c(c1)oc1c(NC3CCCCC3)ncnc12`, the inhibition is -31.2% (inactive).

For `Cc1ccc(CNc2nccn(-c3cc(C)cc(C)c3)c2=O)cc1`, the inhibition is 53.9% (active).

As to `CSc1nnc(COc2ccccc2Cl)n1C1CC1`, the inhibition is 1.97% (inactive).

For the molecule `O=[N+]([O-])c1ccc(C=NN(c2ccccc2)c2ccccc2)o1`, the inhibition is 47.1% (inactive).

Turning to `O=C(O)c1cc2cc(Cl)sc2s1`, the inhibition was 37% (inactive).

In the case of `O=C(NCC1CC1)N1Cc2ccccc2C(c2ccccc2)C1` (stereo unspecified), the inhibition was 8.6% (inactive).

On to `CCc1ccc(CNC(=O)c2cncc(Br)c2)s1`, for which the inhibition was 83.2% (active).

`CC(C)(C)c1ccc(OCc2ccc(C(=O)OCC#N)cc2)cc1`: the inhibition is -2.26% (inactive).

For `CC[n+]1c(C)csc1Nc1ccc(N=Nc2ccccc2)cc1`, the inhibition was -14.7% (inactive).

For `COc1ccc(C2CC(=O)c3cc([N+](=O)[O-])ccc3O2)cc1` (stereo unspecified), the inhibition is 96.6% (active).

Regarding `Cc1ccc(-c2cnn3c(-n4nc(C)cc4C)cc(C)nc23)cc1`, the inhibition is 47.1% (inactive).

In the case of `O=C(O)c1cc(O)c2c(c1)C(=O)c1cc(O)cc(O)c1C2=O`, the inhibition was 91.8% (active).

Regarding `Cc1nnc(NC(=O)c2ccc(S(=O)(=O)Nc3cccc(C(F)(F)F)c3)o2)s1`, the inhibition is 66.4% (active).

For the molecule `COc1ccc(NC(=O)c2ccc3c(c2)NC(=O)C(C)S3)cc1` (stereo unspecified), the inhibition was 57.4% (active).

As to `Cc1ccc(-c2noc(CN3CCCc4ccccc43)n2)cc1`, the inhibition was 101% (active).

For the molecule `COc1ccc(NC(=O)CSc2cc(C)ccc2C)cc1Cl`, the inhibition was 88.7% (active).

With `O=C1CCc2c(OCc3ncc(-c4cccc(Cl)c4)o3)cccc21`, the inhibition was 39.9% (inactive).

For the molecule `CC(C)CCOc1ncnc2c1sc1nc3c(cc12)COC(C)(C)C3`, the inhibition was 63.6% (active).

As for `CC(C)c1ccc(C(C)NC(=O)c2cccn2C)cc1` (stereo unspecified), the inhibition was 79% (active).

For `CC(C)NC(=O)CCC1CCCCC1`, the inhibition is 103% (active).

Turning to `Clc1ccc(CNCc2cn[nH]c2-c2ccc(-c3ccccc3)cc2)s1`, the inhibition was 74.1% (active).

In the case of `CCc1cnc(C)nc1N1CCCC(C(=O)c2ccc(C(F)(F)F)cc2)C1` (stereo unspecified), the inhibition was 51.3% (active).

With `CCOc1ncccc1C(=O)NCc1ccc(C)c(F)c1`, the inhibition is 35.2% (inactive).

For the molecule `CCCCCSc1n[nH]c(-c2ccc(C)cc2)n1`, the inhibition is 84.7% (active).

For the molecule `Cc1oc(-c2ccc3ccccc3c2)nc1CN1CCN(C(=O)c2ccco2)CC1`, the inhibition is 78.8% (active).

Consider `CC(=O)CSc1nc(C)nc2sc3c(c12)CCCC3`, for which the inhibition is 10% (inactive).

As for `CN(Cc1ccccc1O)C(=O)C1CCN(c2ccc(Cl)cn2)CC1`, the inhibition is 35.1% (inactive).

Take `NC(=O)c1ccccc1OCc1csc(COc2ccc(F)cc2)n1`: the inhibition was 15.8% (inactive).

On to `O=C(Nc1ccc2c(c1)CCC2)C1CCN(C(=O)OCC(F)(F)F)CC1`, for which the inhibition was 49.5% (inactive).

With `O=C(Nc1ncc(-c2ccccc2)s1)C1CSCCS1` (stereo unspecified), the inhibition is 95.8% (active).

Regarding `Cc1ccc2c(=O)c(-c3cccc(C(F)(F)F)c3)coc2c1`, the inhibition is 57.7% (active).

On to `O=S(=O)(Nc1nc2c(ccc3ccccc32)s1)c1ccc(Cl)s1`, for which the inhibition was 22.8% (inactive).

Turning to `COc1cccc(OC)c1OCCOc1ccc(C)cc1Br`, the inhibition was 76.4% (active).

On to `C1CCC(C(CC2CCCCN2)C2CCCCC2)CC1` (stereo unspecified), for which the inhibition was 55.1% (active).

For the molecule `O=C(Nc1ccccn1)C1CCN(c2cccc(C(F)(F)F)n2)CC1`, the inhibition was 92.4% (active).

Turning to `Cc1cc(C)c(C)c(C(=O)/C=C/C(=O)O)c1C`, the inhibition is 85.5% (active).

Regarding `CCc1c(C)nc(-n2nc(C)cc2NC(=O)C23CC4CC(CC(C4)C2)C3)[nH]c1=O`, the inhibition is -26.4% (inactive).

For the molecule `CC(CCc1ccccc1)NC(=O)NCCC1CCCC1` (stereo unspecified), the inhibition was -6.93% (inactive).

`CCc1cc(=O)[nH]c(-n2nc(C)cc2NC(=O)c2ccc(Br)o2)n1`: the inhibition is 101% (active).

Consider `O=c1ccc(-c2ccc3c(c2)OCO3)nn1Cc1cccc2ccccc12`, for which the inhibition is -9.21% (inactive).

For the molecule `CN=c1scc(-c2ccccc2F)n1N=Cc1ccc(SC)cc1`, the inhibition is -1.82% (inactive).

With `COc1ccc(C(=O)NC(C)c2ccc(Cl)cc2Cl)cc1` (stereo unspecified), the inhibition is 55.6% (active).

On to `CC(=NNc1ncc(Cl)cc1Cl)c1ccc(Cl)s1`, for which the inhibition was 30.7% (inactive).

`CC(C)(C)c1ccc2c(c1)CC(CNC(=O)/C=C/c1ccccc1)O2` (stereo unspecified): the inhibition is 27.2% (inactive).

As to `O=C(Nc1ncc(SCCN2CCCC2)s1)[C@]1(c2ccc(S(=O)(=O)C3CC3)cc2)C[C@H]1C1CCCCC1`, the inhibition is 17.1% (inactive).

`FC(F)(F)c1ccccc1Oc1ccc2c(C3CC3)noc2n1`: the inhibition is 92.9% (active).

With `CC1Cc2cc(-c3cc(CC(=O)NCCC4=CCCCC4)no3)ccc2O1` (stereo unspecified), the inhibition is 73.2% (active).

Consider `OCC1(Cc2ccccc2Cl)CCN(CC#Cc2ccccc2)CC1`, for which the inhibition was 83.9% (active).

Regarding `N#CC(=Cc1ccc2c(c1)OCCO2)C(=O)Nc1ccc(SC(F)F)cc1`, the inhibition was 84.4% (active).

Turning to `COc1ccc(-c2[nH]ncc2CNC(=O)CC2COCCN2)cc1` (stereo unspecified), the inhibition is -11.1% (inactive).

For `O=C(NCC(O)COc1ccc(C(F)(F)F)cc1)c1ccccc1Cl` (stereo unspecified), the inhibition was 22.8% (inactive).

Take `CN1CCN(C(=O)c2cc(COc3cncc(Cl)c3)on2)CC1c1ccccc1` (stereo unspecified): the inhibition was 88% (active).

With `O=C1N(c2ccc3c(c2)OCO3)C(c2ccc3c(c2)OCO3)C1(F)F` (stereo unspecified), the inhibition was 102% (active).

Regarding `Cc1ccccc1CNCc1cn(-c2ccccc2)nc1-c1ccc2c(c1)OCO2`, the inhibition was 60.9% (active).

In the case of `Oc1cccc(-c2cc(C3CCN(Cc4ccc5nonc5c4)C3)ccn2)c1` (stereo unspecified), the inhibition was 14.6% (inactive).

Turning to `CC1CC1c1ccc(CCC(=O)Nc2ccccn2)o1` (stereo unspecified), the inhibition was 48.8% (inactive).

On to `Fc1ccc(CSc2ncnc3c2nnn3Cc2ccc(F)cc2)cc1`, for which the inhibition was -6.41% (inactive).

Turning to `COc1ccccc1Oc1cc(Cl)ncn1`, the inhibition was 53.5% (active).

Take `NC(Cc1ccc(F)cc1)c1csc(Nc2nccc(C(F)(F)F)n2)n1` (stereo unspecified): the inhibition is 66.7% (active).

On to `Cn1c(CCC(=O)Nc2ccc(F)cc2F)nc(=O)c2ccccc21`, for which the inhibition was 72.3% (active).

In the case of `CC1CCN(S(=O)(=O)N2CCCC(c3cc4ccccc4[nH]3)C2)CC1` (stereo unspecified), the inhibition is 73.2% (active).

For `CN(Cc1cnn(-c2ccc(F)cc2)c1)Cc1nc(CC2CC2)no1`, the inhibition is 23% (inactive).

For the molecule `CCOc1coc(C(=O)NCCc2ccc(Cl)cc2)cc1=O`, the inhibition was 49.6% (inactive).

Regarding `O=C(CCCc1cccs1)N1CCN(c2ccccc2O)CC1`, the inhibition is 13% (inactive).

`c1ccc(Cc2nc(CCOc3ccccc3)n[nH]2)cc1`: the inhibition is 36.5% (inactive).

With `COc1ccc2c(c1)OCC(Cc1ccc(OC)c(OC(C)=O)c1)C2=O` (stereo unspecified), the inhibition is 96.6% (active).

Turning to `COc1ccc(-c2cnc(CN(C)c3ccccc3F)o2)cc1`, the inhibition is 83.9% (active).

Take `Cc1cccc2nc(-c3ccc(C(C)(C)C)cc3)c(NC(C)(C)C)n12`: the inhibition was 73.6% (active).

For `CN(C)C=Nc1nc(-c2ccc3ccccc3c2)cs1`, the inhibition is -25.4% (inactive).

In the case of `COc1ccccc1N1CCC(CNc2cncc(Cl)n2)C1` (stereo unspecified), the inhibition was 85% (active).

For `CC(NC(=O)C1Cc2ccccc2O1)c1ccc(Cl)s1` (stereo unspecified), the inhibition is 4.06% (inactive).

In the case of `CCCCS(=O)(=O)N(C)Cc1ccc(-c2ccc(Br)cc2)o1`, the inhibition is 83.2% (active).

On to `Cn1c(=S)[nH]c2c(-c3ccccc3)csc2c1=O`, for which the inhibition was 20.9% (inactive).

Regarding `CC(Sc1n[nH]c(-c2ccc(Cl)cc2)n1)C(=O)NCc1ccco1` (stereo unspecified), the inhibition is 42% (inactive).

With `Nc1cc(S(=O)(=O)Nc2ccc(Cl)cc2)ccc1Cl`, the inhibition is 89.1% (active).

Take `CCN=c1scc(-c2ccc(C)cc2)n1N=C(C)c1ccc(C)o1`: the inhibition is 42.6% (inactive).

On to `COCCn1c(SCCc2ccccc2)nc2cc(Cl)ccc2c1=O`, for which the inhibition was 15.5% (inactive).

Turning to `CC(=O)Nc1ccc(Sc2ncnc3sccc23)cc1`, the inhibition was 0.26% (inactive).

Regarding `Oc1c(C(c2ccc(Br)cc2)N2CCCC2)ccc2cccnc12` (stereo unspecified), the inhibition is 77.3% (active).

Consider `CC1=NN(c2ccc(Cl)cc2)C(=O)C12Cc1ccccc1N1CCCCC12` (stereo unspecified), for which the inhibition is 19.5% (inactive).

As for `Cc1ccc(Cn2ncc3cc(Br)cnc32)cc1`, the inhibition was 97% (active).

Take `Cc1nc(-n2nc(-c3cccs3)cc2N)[nH]c(=O)c1C`: the inhibition is 92.4% (active).

`CC1CCc2sc(-c3nn(CN4CCN(c5cnccn5)CC4)c(=S)o3)cc2C1` (stereo unspecified): the inhibition was 95.3% (active).

As for `Cc1ccc(C=NNC(=S)NC(C)C)o1`, the inhibition was 54.2% (active).

`CCNc1nc(=S)[nH]c2ccccc12`: the inhibition was -44.3% (inactive).

Take `CCc1ccc(-c2noc(CSc3nnc(N)s3)n2)cc1`: the inhibition is 12.6% (inactive).

With `COCCCNc1ccc2c(-c3ccccc3F)noc2n1`, the inhibition was 76.1% (active).

As for `N#Cc1cccc(S(=O)(=O)Oc2ccccc2)c1`, the inhibition is 68.3% (active).
